Results on 173 sequences are retold here after article PMC6212790, “How bacterial xenogeneic silencer rok distinguishes foreign from self DNA in its resident genome”.

Whole data set: some 33,000 sequences, median “e-score” near -0.038, cut for the highest 2% near 0.33. What follows is part of a selection rich in the highest values, with near analogues and random picks from the rest.

This experiment concerns the target T1, GST-Rok-C97-191 (Bacillus subtilis subsp. subtilis str. …, UniProt O34857 97-191).
T1 sequence: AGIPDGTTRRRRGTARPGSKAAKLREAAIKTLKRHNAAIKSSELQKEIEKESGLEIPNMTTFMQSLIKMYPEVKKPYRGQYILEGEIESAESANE
Put plainly: protein binding microarray; Rok is a gene silencer of Bacillus subtilis; high values mean tight binding. To be noted: protein: recombinant; tags: GST (pTH5325, pDEST15-Magic modified); dsDNA, one strand shown. In short, it runs like this:
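Every oligonucleotide joins a 25-mer constant primer to a 35-mer variable part drawn from a de Bruijn sequence of order 10, so each non-palindromic 8-mer appears at least 32 times and each palindromic 8-mer 16 times. The preference for every 8-mer is reported as a unitless, rank-based enrichment score (E-score). This score spans 0.5 for the most favored 8-mer to −0.5 for the most disfavored.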
AAAACAAC: the binding signal is 0.116 E-score. For the sequence AGTGATGA, the binding signal was determined as 0.024 E-score. In the case of ATCAGCTA, the binding signal is 0.165 E-score. Take ACTATTGC: the binding signal is 0.313 E-score. For CATGGAAC, the binding signal came out at -0.0493 E-score.

In the case of TATCTACA, the binding signal is 0.361 E-score. On to GGTATCTA, for which the binding signal stood at 0.23 E-score. Take CCCATTAC: the binding signal is -0.0975 E-score. As for AGAAACCG, the binding signal came out at -0.049 E-score. With AACTAACG, the binding signal was 0.263 E-score.

Consider AAATCTAA, for which the binding signal was determined as 0.202 E-score. On to AACTATTA, for which the binding signal is 0.444 E-score. For AGTTCTAG, the binding signal was 0.236 E-score.

In the case of AATATATA, the binding signal was found to be 0.462 E-score. Take AAGTGTCG: the binding signal was found to be 0.0859 E-score.

Regarding GACTCTCA, the binding signal is -0.0851 E-score. For the sequence GTGCAAAA, the binding signal was 0.0465 E-score. Consider GTTTTATA, for which the binding signal was 0.122 E-score. As for CATGGTAG, the figure is 0.188 E-score; as for GAATAAGA, 0.0835 E-score. Regarding CATTCCGA, the binding signal came to -0.0936 E-score. As for CATATGAA, the binding signal amounted to -0.0194 E-score. As to GCGTCCAA, the binding signal was found to be -0.0249 E-score. Turning to AAGCTGCC, the binding signal amounted to -0.171 E-score. For ACTACCAT, the binding signal came out at 0.353 E-score. As to ACGCACCA, the binding signal is -0.186 E-score. For GTCAGAAA, the binding signal came out at 0.0136 E-score. Next, ACCAGTAT: 0.196 E-score; CTTTCTAC: 0.447 E-score. As for TATACTAA, the binding signal came to 0.382 E-score. Next, CTTACGGC: -0.196 E-score; ATAATTCA: 0.245 E-score. For ATTCGCGG, the binding signal is -0.0504 E-score. Next, GTCTATTA: 0.0713 E-score; AGTGGAAT: -0.0459 E-score. Regarding GATTTCAA, the binding signal was 0.0221 E-score.

Turning to GACAACTA, the binding signal worked out at 0.295 E-score. Regarding ATAGTTCA, the binding signal is 0.265 E-score. As for GAATATTC, the binding signal is 0.339 E-score. Turning to ACATCCTG, the binding signal was -0.137 E-score. Turning to AGATGTAG, the binding signal was determined as 0.331 E-score. Next, GTAAACTA: 0.364 E-score; ACGTCGAT: 0.108 E-score; ACTTTCTC: 0.0481 E-score. For AAAGATAC, the binding signal turned out to be 0.0421 E-score. On to CTATATAA, for which the binding signal is 0.359 E-score. For the sequence CGTGGTAG, the binding signal is 0.206 E-score.

As to ATATAAAG, the binding signal is 0.135 E-score. Next, CATAGTGC: -0.076 E-score.

On to GCAGTTTA, for which the binding signal is 0.113 E-score.

In the case of TAACAATA, the binding signal came out at 0.292 E-score. As to AATCCTTA, the binding signal was 0.107 E-score. Turning to GCTATGTA, the binding signal came to 0.226 E-score. Consider GGAAACTA, for which the binding signal turned out to be 0.354 E-score. TAGCACTA: the binding signal worked out at 0.191 E-score. Take CCTAAATA: the binding signal is 0.155 E-score. For CAACGGTA, the binding signal was 0.207 E-score. As for CTTAATAC, the figure is 0.0879 E-score; as for TCTATGCA, 0.172 E-score.

Regarding AAGTAGTG, the binding signal was determined as 0.211 E-score. For the sequence CTAATAGA, the binding signal turned out to be 0.252 E-score. With CGAGTCCG, the binding signal stood at -0.192 E-score. Take AATTTCTA: the binding signal was determined as 0.355 E-score.

As for GTGTACTA, the binding signal worked out at 0.16 E-score. As for ATCTACAT, the figure is 0.342 E-score; as for CCTATCGA, 0.117 E-score; as for TATGGAGA, 0.0429 E-score.

For AGTAGTTG, the binding signal worked out at 0.393 E-score. GATTTATA: the binding signal worked out at 0.304 E-score. As to CTCTATAC, the binding signal was 0.143 E-score. GAACAGAC: the binding signal worked out at -0.0366 E-score. As for CATAGTAG, the figure is 0.195 E-score. As to GCTAGTAA, the binding signal worked out at 0.286 E-score. As for GATAGATA, the figure is 0.347 E-score; as for AAAGTTAA, -0.0842 E-score; as for CAATAGTA, 0.33 E-score.

Consider CTTTATAC, for which the binding signal is 0.227 E-score. AGGTAATA: the binding signal came to 0.328 E-score. In the case of GCTAACAC, the binding signal was determined as -0.0971 E-score. As for CTAGTATC, the figure is 0.111 E-score.

For AATTGTTA, the binding signal came to 0.234 E-score.

For GTACAAAC, the binding signal is 0.304 E-score. Next, ACAATATA: 0.354 E-score; ACATATGG: 0.132 E-score. Next, TTCTTCAA: -0.0566 E-score; CATATGTC: 0.00539 E-score. Consider TACAACAA, for which the binding signal is 0.353 E-score.

Take AGTCAAAG: the binding signal was -0.141 E-score. Regarding CATATATG, the binding signal was determined as 0.306 E-score. In the case of ATGCTACC, the binding signal is 0.00967 E-score. Next, ACGGGAAA: 0.132 E-score; AATAACGA: 0.169 E-score; GAATTCAC: 0.074 E-score. In the case of ACAACTAC, the binding signal was determined as 0.348 E-score. Next, AGTAGAAT: 0.422 E-score; CGACCAAC: -0.152 E-score. With AACAGCGT, the binding signal was -0.0978 E-score. As for ACTACTGA, the binding signal was 0.269 E-score. Turning to CTACTAGA, the binding signal is 0.293 E-score. Turning to ACCTTCCG, the binding signal stood at -0.0992 E-score.

Take ACTATAGG: the binding signal came to 0.148 E-score. For CACTAGTG, the binding signal is -0.0787 E-score. Next, GACAGGGA: -0.0489 E-score; AACATCGA: 0.134 E-score. Take ATTTCTGG: the binding signal is 0.0299 E-score. As for CCAAATAC, the figure is 0.137 E-score; as for CGTAGAAC, 0.207 E-score; as for AGAGAAGG, -0.195 E-score. On to AAATTATT, for which the binding signal came out at 0.296 E-score.

Consider AACTATAG, for which the binding signal came to 0.327 E-score. Consider ATACATAG, for which the binding signal was found to be 0.371 E-score. Take AGTCCATC: the binding signal was -0.159 E-score. Take ACGTTCGG: the binding signal came out at 0.0487 E-score. With CTGGGAAA, the binding signal is -0.136 E-score. On to ATTTATAC, for which the binding signal worked out at 0.348 E-score. As for CATATAGA, the binding signal was 0.144 E-score.

Turning to GACTAGAA, the binding signal turned out to be 0.206 E-score.

As to GAGAGTGC, the binding signal is -0.103 E-score. As to CAATTTTA, the binding signal was 0.234 E-score.

As to AAAGTAGG, the binding signal was 0.262 E-score. Turning to ATGCTATA, the binding signal is 0.35 E-score.

GACCGGGA: the binding signal was -0.0628 E-score. For AGGCCAAT, the binding signal came to -0.176 E-score. GGACAGAC: the binding signal was -0.0976 E-score.

ATATATAA: the binding signal was determined as 0.449 E-score. For AATCTAGC, the binding signal is 0.234 E-score. With AACGGGCT, the binding signal was -0.138 E-score. As for GTTCCTGA, the binding signal is -0.0326 E-score.

For the sequence GTATATTA, the binding signal is 0.371 E-score. With ATAGATAA, the binding signal worked out at 0.325 E-score.

For GTAAAATA, the binding signal worked out at 0.306 E-score. Turning to ACTGTTGC, the binding signal is 0.119 E-score. On to ACGCCTTA, for which the binding signal worked out at 0.073 E-score. For CACTAATA, the binding signal turned out to be 0.33 E-score. For the sequence AAGATAAC, the binding signal was 0.131 E-score. For the sequence AGACTACT, the binding signal came to 0.198 E-score.

Turning to AACTAACA, the binding signal was found to be 0.126 E-score. As to AGATATTG, the binding signal was determined as 0.186 E-score. AAATAGAT: the binding signal was 0.343 E-score. For the sequence ATTCCGGC, the binding signal stood at 0.0407 E-score.

For AGCAGTAT, the binding signal amounted to 0.0236 E-score. Turning to ATAGGTAA, the binding signal amounted to 0.225 E-score. In the case of ACGCGGGA, the binding signal is -0.0896 E-score.

CAAGCCTG: the binding signal worked out at -0.132 E-score. In the case of CATGTACA, the binding signal turned out to be 0.317 E-score. AAACTACA: the binding signal came out at 0.387 E-score. Regarding AAAACCGA, the binding signal was 0.0507 E-score.

Regarding ATCCTGTA, the binding signal was 0.176 E-score.

With GACAGACA, the binding signal was found to be -0.102 E-score. On to GCACTACC, for which the binding signal came out at 0.0373 E-score. With TAATTTAA, the binding signal came out at 0.396 E-score.

ACGCGCTC: the binding signal is -0.0411 E-score.

In the case of GGAATCAC, the binding signal is -0.0168 E-score. Take AAAGTGAC: the binding signal was -0.0335 E-score. In the case of AAACTAAC, the binding signal turned out to be 0.308 E-score. Turning to AGCTTTCG, the binding signal worked out at -0.16 E-score. Take ATATATCG: the binding signal is 0.366 E-score. Next, GTAATTTA: 0.353 E-score; ACTAACTG: 0.16 E-score; GCTTATAA: 0.101 E-score. Next, ATAGAAAC: 0.326 E-score; CAGCTGCA: -0.0452 E-score. In the case of ACTCGGTA, the binding signal worked out at 0.286 E-score. With CAAACGCC, the binding signal is -0.166 E-score. Next, TCAGGAGA: -0.166 E-score; AAGGTCTA: -0.133 E-score; AGTTTGTA: 0.367 E-score. Next, AAAATCTC: 0.242 E-score; TGAAAGCA: 0.0344 E-score; TGTATACA: 0.37 E-score. Take GAAAGACA: the binding signal came out at -0.0886 E-score. AAACTAAG: the binding signal came to 0.251 E-score. Regarding GCGGCAGA, the binding signal was determined as -0.0665 E-score.
